# From PubChem
# Compounds with a hit are over-represented: about 10% of the library has one in this group of screens.
# CCT chaperon mod: High-Throughput Screening for Modulators of Cytosolic Chaperonin Activity; activity change, % (concentration not given with the values), hits read low; purified chaperonin ATPase assay, HTRF ADP detection, 30 min; 360,000 tested, 0.3% active; in the data active = activity change below about -30%
#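 Enzyme 40 or 20 nM (batch-dependent) in Tris pH 7.4/KCl/MgCl2/DTT; cpd 76 uM single point; ATP 10 uM; 30 min 37 °C; Transcreener ADP HTRF detection, 30 min RT; ratio 665/615.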
# Mm-Cpn inhibitor: Inhibitors of TCP-1 ring complex (TRiC) of Methanococcus maripaludis (MmCpn): qHTS; Chaperonin Mm-Cpn (Methanococcus maripaludis); purified Mm-Cpn ATPase, ADP Transcreener TR-FRET; Potency, µM (doses to about 76.9 µM), without a hit: top-dose activity, negative = inhibition, hits mostly inhibitors; 330,000 tested, 0.031% active; also: potency is read from the fitted curve at half-maximal effect; nearly all actives have a fitted effect of over 80% in size
#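 Reaction buffer contained 30 mM Tris pH 7.4, 100 mM KCl, 5 mM MgCl2 and 1 mM DTT. Mm-CPN (25 nM final) hydrolysed 10 uM ATP over 30 min at 37°C; ADP was read by HTRF.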
# VDR inhibitor: Inhibitors of the vitamin D receptor (VDR): qHTS; AID 504847, 2011; VDR-SRC2-3 peptide fluorescence polarization, 2 h; Vitamin D3 receptor (Homo sapiens), P11473; 400,000 tested, 0.93% active; Potency, µM, without a hit: max response, negative = inhibition, usual class: inhibitors; also: potency is read from the fitted curve at half-maximal effect
#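 Inhibition of the VDR/SRC2-3 peptide interaction is quantified by fluorescence polarization. Compounds (23 nl, pintool) incubate with the reagents for 2 hours at ambient room temperature.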
# PLK1 PBD block: qHTS for Inhibitors of PLK1-PDB (polo-like kinase 1 - polo-box domain): Primary Screen | Serine/threonine-protein kinase PLK1 (Homo sapiens), P53350 | Plk1 PBD binding of FITC phosphopeptide, fluorescence polarization | Potency, µM, inactives show max response, negative = inhibition, hits mostly inhibitors | 360,000 tested, 2.8% active | AID 720504, 2013; also: potency is read from the fitted curve at half-maximal effect; series mostly up to about 57 µM; nearly all actives have a fitted effect of over 65% in size
# Target sequence (P53350 whole entry, looked up, the tested form may be a part): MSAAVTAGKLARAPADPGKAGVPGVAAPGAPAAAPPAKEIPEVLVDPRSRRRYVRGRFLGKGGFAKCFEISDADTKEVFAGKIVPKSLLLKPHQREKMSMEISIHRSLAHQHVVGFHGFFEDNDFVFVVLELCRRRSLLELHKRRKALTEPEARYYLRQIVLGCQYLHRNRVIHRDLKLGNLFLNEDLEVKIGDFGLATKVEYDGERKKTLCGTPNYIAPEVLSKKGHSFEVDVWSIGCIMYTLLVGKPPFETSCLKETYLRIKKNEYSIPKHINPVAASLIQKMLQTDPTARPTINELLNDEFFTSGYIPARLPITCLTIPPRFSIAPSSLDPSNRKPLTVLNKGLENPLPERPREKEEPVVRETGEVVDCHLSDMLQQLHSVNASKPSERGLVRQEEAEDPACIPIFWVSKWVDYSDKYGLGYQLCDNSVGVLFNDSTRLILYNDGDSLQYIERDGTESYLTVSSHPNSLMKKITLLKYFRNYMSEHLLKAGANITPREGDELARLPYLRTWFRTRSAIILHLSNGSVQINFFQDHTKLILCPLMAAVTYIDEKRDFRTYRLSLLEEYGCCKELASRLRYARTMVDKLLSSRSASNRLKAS
# G9a inh: qHTS Assay for Inhibitors of Histone Lysine Methyltransferase G9a. Histone-lysine N-methyltransferase EHMT2 (Homo sapiens), Q96KQ7. G9a H3K9 monomethylation, AlphaScreen, 2 h. Potency, µM (highest dose often 102 µM), for the others: at the highest dose activity, negative = inhibition, usual class: inhibitors. 350,000 tested, 8.8% active; also: potency is read from the fitted curve at half-maximal effect; nearly all actives have a fitted effect of over 75% in size
#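 Readings reflect AlphaScreen signal from monomethyl-H3K9 antibody detection. HMT at 20 nM; substrate b-H3K9 500 nM; cofactor SAM 20 uM; 2 h RT reaction; compounds tested as titrations in qHTS with 15 min preincubation.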
# Sfp PPTase inh: qHTS Assay for Inhibitors of Bacillus subtilis Sfp phosphopantetheinyl transferase (PPTase); Biochemical Sfp PPTase activity, qHTS; Potency, µM, for inactives: largest response in the series, negative = inhibition, most hits filed as inhibitors; 310,000 tested, 3.5% active;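 also: the enzyme is Sfp with the accession as filed and its product quenches rhodamine fluorescence; potency is read from the fitted curve at half-maximal effect; 0% = enzyme reaction without inhibitor and -100% = no enzyme wells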
#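 With Hepes-Na pH 7.6 buffer containing 10 mM MgCl2, Sfp (15 nM) modified BHQ-2-YbbR (12.5 uM) using rhodamine-CoA (5 uM). Two reads 30 minutes apart at 525/598 nm yielded each well's rate.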
# * marks the source's active call; other numbers are inactive results; ? = inconclusive; . = no result given; [ ] = remark or other dose. Unless noted, calls follow the shape of the dose curve; as a rule, active = well fitted curve in the direction sought with a large enough effect; inconclusive = small, poorly fitted or top-dose-only effect, or another doubt; inactive = no such curve, though single readings can be large; an effect the other way counts as inactive or inconclusive. Unless noted, % is scaled to controls: 0 for no effect and ±100 for the full control effect.
SMILES,CCT chaperon mod,Mm-Cpn inhibitor,VDR inhibitor,PLK1 PBD block,G9a inh,Sfp PPTase inh
CSC1=C(C#N)C(c2ccccc2Cl)C(C(C)=O)=C(C)N1 (configuration not stated),-4,3%,-5%,-9%,15%[59 µM],-5%
O=C(c1ccccc1Oc1ccccc1)N1CCN(c2ccccc2)CC1,-5,-6%,-6%,?,40µM*,-24%
O=C(COc1cccc2ccccc12)N/N=C/C=C/c1ccccc1,0,1%,10%,-6%,0%,8%
COc1cc(/C=N/n2cnnc2)ccc1OC(=O)c1ccco1,-4,1%,-1%,-8%,1%,15%
O=C(CSc1ncn[nH]1)Nc1ccc(Cl)c(Cl)c1,-1,0%,-5%,-7%,45µM*,18%
COc1ccc(C(=O)OCC(=O)NC(Cc2ccccc2)C(C)=O)cc1S(=O)(=O)N1CCCC1 (configuration not stated),2,3%,-6%,-1%,56µM*,.
CCOC(=O)C(C#N)=C1CCC=C(C)C1,-14,.,.,7%,.,.
Oc1ccc(N=Nc2cccc(C(F)(F)F)c2)cc1C=Nc1ccc(N2CCOCC2)cc1,-2,0%,?,-16%,?,1%
Cc1cccc(Cn2c(=O)n(-c3ccccc3C)c(=O)c3c2c2cc(C)ccc2n3C)c1,.,.,-1%,.,9%[59 µM],.
Cc1cnc(NC(=O)Cc2c[nH]c3ccccc23)s1,1,1%,26%,-5%,-48%,-2%
COc1ccc(CNC(=O)CCc2nnc3n(CC(C)C)c(=O)c4ccccc4n23)cc1,.,.,-15%,.,0%[59 µM],.
Cc1ccc(CNc2nc(-c3ccco3)nn2C(=O)c2ccccc2[N+](=O)[O-])cc1,.,.,15%,.,13µM*,.
O=C(O)c1ccc(-c2sc(Nc3ccccc3)n[n+]2-c2ccccc2)cc1,0,0%,5%,-5%,.,50µM*
COc1ccc(-n2c(=S)[nH]c3cc(C(=O)NCc4cccnc4)ccc3c2=O)c(OC)c1,-10,2%,1%,-7%,?,20%
Cc1cccc(C(=O)Nc2cccc(C(=O)N3CCOCC3)c2)c1,0,-2%,8%,3%,12%[59 µM],18%
CCN=c1sc(C(=O)NCCc2ccccc2)cc(=O)n1CC,-1,0%,?,-17%,?,56µM*
O=C(O)c1ccccc1-c1ccccc1C(=O)NNc1ccccc1,-4,-1%,?,-9%,8.9µM*,6%
O=C1c2ccccc2C(=O)N1c1cccc(-c2csc(Nc3ccc4c(c3)OCO4)n2)c1,.,-1%,.,.,8.9µM*,?
CC(C)(C)c1ccc(C2Sc3ccccc3NC3=C2C(=O)c2ccccc23)cc1 (configuration not stated),.,.,-9%,.,10µM*,.
COc1ccc(/C=C(\CC(=O)O)c2nc3ccccc3s2)cc1O,-1,0%,-1%,-22%,11%,-6%
COc1ccccc1CN1C[C@@H]2C[C@@H](c3[nH]c4c(C)cccc4c3C)N3CCC[C@@]23C1=O,1,1%,11%,-1%,45µM*,2%
C=CCn1c(CSCc2ccccc2)nnc1SCC(=O)N1CCN(c2ccccc2)CC1,-2,2%,0%,-6%,25µM*,?
COc1ccc(-c2cc(C(F)(F)F)nc(SCC(=O)NCCc3ccccc3)n2)cc1OC,.,.,-11%,.,32%[59 µM],.
COc1ccc(NC(=O)CCS(=O)(=O)c2cc3c(cc2C)NC(=O)CO3)cc1Cl,.,.,-2%,.,-2%[59 µM],.
COc1ccc(COC(=O)N/N=C2/C[C@@H](O)[C@@H](O)[C@@H]3[C@@H]4C(=O)N(c5cccc(Oc6ccccc6)c5)C(=O)[C@H]4CC[C@H]23)cc1,.,.,.,.,.,-5%
SMILES,CCT chaperon mod,Mm-Cpn inhibitor,VDR inhibitor,PLK1 PBD block,G9a inh,Sfp PPTase inh
COc1ccc2sc(NC(C)=O)nc2c1,1,0%,-4%,-3%,?,-1%
Cn1c2ccccc2c(=O)c2ccc(C#CC3(O)CCCCC3)cc21,-3,3%,-13%,-11%,79µM*,11%
COc1ccc2nc(N3CCN(C(=O)C4CC4)CC3)sc2c1,.,.,-30%,.,-30%[59 µM],.
COc1ccc(N2CCN(Cc3nc4c(c(=O)[nH]c(=O)n4C)n3CC(C)C)CC2)cc1,.,.,-10%,.,25µM*,.
Cc1cc(NS(=O)(=O)c2ccc(Nc3nc(-c4ccc(O)cc4)cs3)cc2)no1,1,1%,-11%,?,50µM*,-30%
CCN(c1ccccc1)S(=O)(=O)c1ccc(Cl)c(NC(=O)CSc2ncn[nH]2)c1,-4,0%,?,-15%,?,23%
CCOC(=O)c1ccccc1NC(=O)CSc1ccc(-c2sc(C)nc2C)nn1,.,.,-15%,.,6%[59 µM],.
Fc1ccc(Br)cc1C1C=C(c2ccc(Br)cc2)Nc2ncnn21 (configuration not stated),-2,-2%,5%,-21%,23%[12.7 µM],-3%
CCOC(=O)CSc1nnc(NC(=O)c2cccc([N+](=O)[O-])c2C)s1,-1,1%,-16%,-11%,25µM*,20%
O=C(COc1ccc(Cl)cc1)NCCc1csc(-c2ccc(C(F)(F)F)cc2)n1,.,.,-1%,.,6%[59 µM],.
O=C(CN1C(=O)c2cccc3cccc1c23)Nc1cccnc1,2,-4%,7%,30µM*,?,-2%
O=S(=O)(c1ccc(NC(=S)Nc2ccc3c(c2)OCO3)cc1)N1CCOCC1,1,-4%,-6%,-30%,?,-43%
CC(NC(=O)NNC(N)=S)(C(F)(F)F)C(F)(F)F,-4,0%,-10%,-11%,7%,45µM*
C=CCOn1c(=O)c(-c2ccc(OC)cc2)[n+]([O-])c2ccccc21,0,0%,-5%,12µM*,-36%[59 µM],-3%
CCOC(=O)c1cnn(-c2cccc(F)c2)c1C1CCNCC1,.,.,-19%,.,-50%[59 µM],.
O=C(Nc1ccc(N2CCCC2)cc1)c1ccc(Br)o1,-4,0%,-3%,-2%,2.2µM*,?
